According to PubChem BioAssay (NCATS):
Inconclusive results are not listed. Active and inactive are the calls of the source. Calls come from the whole dose curve; as a rule, active = well fitted curve in the direction sought with a large enough effect; inconclusive = small, poorly fitted or top-dose-only effect, or another doubt; inactive = no such curve, though single readings can be large; an effect the other way counts as inactive or inconclusive. Bridge positions count the residues as written; N and C are the ends. Square brackets hold non-standard residues; d marks the D form. Peptide text beside a SMILES is read from it. * marks the point of attachment. ξ: configuration not given here. ξDab(CH2SO3H) = NC(CCNCS(=O)(=O)O)C(=O)O; Heptanoyl(6-Me) = CC(C)CCCCC(=O)*; Dab = NCC[CH](N)C(=O)O

What was measured:
[1] = biological target: Luciferin 4-monooxygenase (Photinus pyralis) (UniProt P08659); assay: Biochemical firefly luciferase enzyme assay for NPC (AID 624030);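 note: purified P. pyralis luciferase at 10 nM with luciferin and ATP substrate; nearly all actives have a fitted effect of over 70% in size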
Procedure, shortened: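 Purified P. pyralis luciferase at 10 nM in 50 mM Tris Acetate (final), luminescence read within 5 minutes of enzyme addition to compounds. Activity normalised to PTC124 versus DMSO; concentration-response curves classed by r2, magnitude and activity.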

[2] = S16 Schwann cell viability assay (CellTiter-Glo assay) (AID 624031);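 note: cellular ATP luminescence as a viability measure; nearly all actives have a fitted effect of over 70% in size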
Procedure, shortened: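 Native S16 Schwann cells (rat), serum-containing medium, overnight attachment then 24 h drug exposure at 37 °C/5% CO2. CellTiter-Glo ATP signal; normalized to cell-free and vehicle wells.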

[3] = S16 Schwann cell PMP22 intronic element firefly luciferase assay (AID 624032); note: nearly all actives have a fitted effect of over 30% in size
Procedure, shortened: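 Rat S16 Schwann cells stably carrying firefly luciferase driven by a PMP22 intronic element, in 10% FBS, treated 24 h at 37 C. ONE-Glo luminescence normalized to PTC124 control and DMSO (0%); curves classed by r2, magnitude and activity.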

AS120 = assay: qHTS profiling for inhibitors of Plasmodium falciparum proliferation (AID 504749); note: nearly all actives have a fitted effect of over 60% in size; conditions: P. falciparum in erythrocytes, SYBR Green DNA, 72 h; series mostly up to 28.7 µM
Procedure, shortened: (§1)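 P. falciparum-infected erythrocytes (0.3% parasitemia, 2.5% hematocrit) incubated with compound 72 h at 37 C, 5% CO2. Parasite DNA detected by SYBR Green after lysis, overnight at room temperature; normalised to 0.29 uM artemisinin and DMSO.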

ATS95 = assay: as above; conditions: P. falciparum in erythrocytes, SYBR Green DNA, 72 h; series mostly up to 28.7 µM
Procedure, shortened: as §1

CP191 = assay: as above; conditions: P. falciparum in erythrocytes, SYBR Green DNA, 72 h; series mostly up to 28.7 µM
Procedure, shortened: as §1

CP247 = assay: as above; conditions: P. falciparum in erythrocytes, SYBR Green DNA, 72 h; series mostly up to 28.7 µM
Procedure, shortened: as §1

CP250 = assay: as above; conditions: P. falciparum in erythrocytes, SYBR Green DNA, 72 h; series mostly up to 28.7 µM
Procedure, shortened: as §1

CP262 = assay: as above; conditions: P. falciparum in erythrocytes, SYBR Green DNA, 72 h; series mostly up to 28.7 µM
Procedure, shortened: as §1

CP297 = assay: as above; conditions: P. falciparum in erythrocytes, SYBR Green DNA, 72 h; series mostly up to 28.7 µM
Procedure, shortened: as §1

CP335 = assay: as above; conditions: P. falciparum in erythrocytes, SYBR Green DNA, 72 h; series mostly up to 28.7 µM
Procedure, shortened: as §1

Dd2 = assay: as above; conditions: P. falciparum in erythrocytes, SYBR Green DNA, 72 h; series mostly up to 28.7 µM
Procedure, shortened: as §1

ECU = assay: as above; conditions: P. falciparum in erythrocytes, SYBR Green DNA, 72 h; series mostly up to 28.7 µM
Procedure, shortened: as §1

N140 = assay: as above; conditions: P. falciparum in erythrocytes, SYBR Green DNA, 72 h; series mostly up to 28.7 µM
Procedure, shortened: as §1

P93_24 = assay: as above; conditions: P. falciparum in erythrocytes, SYBR Green DNA, 72 h; series mostly up to 28.7 µM
Procedure, shortened: as §1

PAD = assay: as above; conditions: P. falciparum in erythrocytes, SYBR Green DNA, 72 h; series mostly up to 28.7 µM
Procedure, shortened: as §1

TAB109 = assay: as above; conditions: P. falciparum in erythrocytes, SYBR Green DNA, 72 h; series mostly up to 28.7 µM
Procedure, shortened: as §1

TAB113 = assay: as above; conditions: P. falciparum in erythrocytes, SYBR Green DNA, 72 h; series mostly up to 28.7 µM
Procedure, shortened: as §1

TAB165 = assay: as above; conditions: P. falciparum in erythrocytes, SYBR Green DNA, 72 h; series mostly up to 28.7 µM
Procedure, shortened: as §1

Measured: Potency

Chain of Luciferin 4-monooxygenase (Photinus pyralis) (P08659 whole entry, looked up): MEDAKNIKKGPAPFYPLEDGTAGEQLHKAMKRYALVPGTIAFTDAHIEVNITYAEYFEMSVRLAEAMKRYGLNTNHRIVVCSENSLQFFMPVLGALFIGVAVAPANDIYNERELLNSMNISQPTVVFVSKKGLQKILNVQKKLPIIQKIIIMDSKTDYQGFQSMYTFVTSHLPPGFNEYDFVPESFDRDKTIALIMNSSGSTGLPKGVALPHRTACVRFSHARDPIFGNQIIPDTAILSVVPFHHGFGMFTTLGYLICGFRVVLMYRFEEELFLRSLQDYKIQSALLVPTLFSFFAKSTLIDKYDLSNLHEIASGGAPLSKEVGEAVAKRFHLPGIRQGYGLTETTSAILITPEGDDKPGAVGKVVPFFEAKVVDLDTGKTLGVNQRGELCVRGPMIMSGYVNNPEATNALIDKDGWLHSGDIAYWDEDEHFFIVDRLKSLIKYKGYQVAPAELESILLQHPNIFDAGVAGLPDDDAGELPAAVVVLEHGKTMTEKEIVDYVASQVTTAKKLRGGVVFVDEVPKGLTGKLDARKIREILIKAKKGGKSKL

CC(=O)OCC(=O)[C@@]1(O)CCC2C3CCC4=CC(=O)CC[C@]4(C)C3=CC[C@@]21C (stereo not given in full)
inactive: [1] | [2] | [3] | AS120 | ATS95 | CP191 | CP247 | CP250 | CP262 | CP297 | CP335 | Dd2 | ECU | N140 | P93_24 | PAD | TAB109 | TAB113 | TAB165

CC(C)C(NC(=O)C(CC(=O)O)NC(=O)C(CCCCN)NC(=O)C(N)CCCN=C(N)N)C(=O)NC(Cc1ccc(O)cc1)C(=O)O (stereo not given) (H-RKDVY-OH; configuration not given here)
inactive: [1] | [2] | [3] | AS120 | ATS95 | CP191 | CP247 | CP250 | CP262 | CP297 | CP335 | Dd2 | ECU | N140 | P93_24 | PAD | TAB109 | TAB113 | TAB165

C=CC1=C(C(=O)O)N2C(=O)[C@@H](NC(=O)C(N=O)c3csc(N)n3)[C@H]2SC1 (stereo not given in full)
inactive: [1] | [2] | [3] | AS120 | ATS95 | CP191 | CP247 | CP250 | CP262 | CP297 | CP335 | Dd2 | ECU | N140 | P93_24 | PAD | TAB109 | TAB113 | TAB165

CCC(C)C1NC(=O)C(CCNCS(=O)(=O)O)NC(=O)C(NC(=O)C(CCNCS(=O)(=O)O)NC(=O)C(NC(=O)C(CCNCS(=O)(=O)O)NC(=O)CCCCC(C)C)C(C)O)CCNC(=O)C(C(C)O)NC(=O)C(CCNCS(=O)(=O)O)NC(=O)C(CCNCS(=O)(=O)O)NC(=O)C(C(C)CC)NC1=O (stereo not given) ({Heptanoyl(6-Me)}-[ξDab(CH2SO3H)]T[ξDab(CH2SO3H)][Dab][ξDab(CH2SO3H)]II[ξDab(CH2SO3H)][ξDab(CH2SO3H)]T; lactam 4-C; configuration not given here)
inactive: [1] | [2] | [3] | AS120 | ATS95 | CP191 | CP247 | CP262 | CP297 | CP335 | Dd2 | ECU | N140 | P93_24 | PAD | TAB109 | TAB113 | TAB165
